ChEMBL document CHEMBL3988442, “University of Dundee, Small-Polar-MMV Screening Library” (2021)
Hit rate of the full screen: of about 85,000 compounds, about 440 (0.52%) showed an effect of 50% or more. The entries come from a sample that favours strong results as a whole.

Experiment: In vitro enzyme assay to detect hydrolysis of chlorophenol red-beta-D-[…] directly proportional to the number of Toxoplasma stably expressing beta-galactosidase
Assay type: functional, organism-based, Toxoplasma gondii
Set-up: scale not given: in the data most compounds retested in dose-response had high values

Row | Structure (SMILES) | Percent Effect (50 µM) [%] | Percent Effect (10 µM) [%]
1 | CCN1C[C@H](NC(=O)c2cccn2C(C)C)[C@@H](OC)C1 | -5.083 | 
2 | CCc1ccc(NC(=O)C(C)Nc2cccc3c2OCCO3)cc1 (centres undefined) |  | 82.59
3 | Cc1noc(NC(=O)c2ccc(OC(F)(F)F)cc2)n1 |  | 62.71
4 | CCOC(=O)N1CCN(C(=O)c2ccco2)CC1 | 9.256 | 
5 | Cc1ccccc1CC(=O)NCC(F)(F)F | -13.95 | 
6 | COc1ccccc1SC(C)C(=O)N1CCNC1=O (centres undefined) | 15.55 | 
7 | CCS(=O)(=O)N1CCN(C(=O)c2cnc3[nH]nc(C)c3c2)CC1 |  | -8.634
8 | CNC1CCN(Cc2ncc(C)c(OC)c2C)CC1 | 36.04 | 
9 | CCC(C)N(CC(=O)OC)Cc1nccn1C (centres undefined) | 1.211 | 
10 | Cc1ccc(Br)c(NCC(=O)N2CCOCC2)c1 | 6.776 | 
11 | CCCc1ccc(C(=O)N[C@@H]2CCOC[C@H]2O)cc1 | 64 | 
12 | COc1c(C)cnc(CN(C)C2CCCCC2)c1C |  | 62.27
13 | NCc1ccnc(OCC2CC2)c1 | 3.263 | 
14 | Cc1c(NC(=O)c2cccc(Br)c2)c(C(=O)N(C)C)nn1C |  | 13.13
15 | NCc1cccc(OCc2ccccn2)c1 | -1.325 | 
16 | CC1(C)CNCCC(=O)C1 | -1.716 | 
17 | COc1c(CNCCS(C)(=O)=O)c(C)nn1C | 3.832 | 

Row | Structure (SMILES) | Percent Effect (50 µM) [%] | Percent Effect (10 µM) [%]
18 | Cl.NCCC(=O)Nc1ccc(-c2ccccc2)cc1 |  | 10.41
19 | CC(=O)c1sc(NCCc2ccccn2)nc1C | -25.25 | 
20 | O=C(Nc1ccc(Br)cn1)C1CCCNC1 (centres undefined) | 56.99 | 
21 | O=C(CSc1nnc[nH]1)NCc1ccc(Br)c(F)c1 | -12.01 | 
22 | O=C(CC1C=CCC1)NCc1ccccn1 (centres undefined) | -4.879 | 
23 | CC(C)(C)OC(=O)N1CCC(n2cc(N)cn2)CC1 | -15.49 | 
24 | Cc1c[nH]nc1C1CCN(C(=O)C2CCCC2)C1 (centres undefined) |  | 6.331
25 | Cc1cn(-c2ccc(C#N)cc2)nc1N | -9.418 | 
26 | Nc1ncccc1CN1CCN(C2CCOCC2)CC1 | 4.597 | 
27 | COCc1nn(Cc2ccc(Cl)s2)c(=O)o1 |  | 11.6
28 | CC(CO)N(C)C(=O)c1cccc2cc[nH]c12 (centres undefined) | 3.789 | 
29 | CC(Cn1cccn1)NC(=O)c1cncc(Br)c1 (centres undefined) | 6.883 | 
30 | NCC1Cc2cc(Oc3cc(F)c(CN4CCCC4)c(F)c3)ccc2O1 (centres undefined) |  | 54.73
31 | CC(C)n1cccc1C(=O)NCCc1cncn1C | 7.567 | 
32 | COc1ccc(Nc2nc3c(C)nn(C)c3c(=O)n2C)cc1 |  | 8.6
33 | O=S(=O)(CCN1CCC(CO)CC1)c1ccccc1 | -26.81 | 
34 | COc1ccccc1CC1CCCN(C(=O)c2cc[nH]n2)C1 (centres undefined) |  | 4.307
